Assay [1] has as its target Cytochrome P450 3A4 (Homo sapiens) (UniProt P08684). The assay can be described thus: qHTS for inhibitors of CYP3A4 against the NCATS DSHEA and TCM libraries (AID 1919971).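 Note: inhibition lowers luminescence from luciferin made by CYP3A4.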 The procedure, abridged: (§1)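 Luminescent P450-Glo readout. Enzyme plus pro-luciferin substrate in manufacturer buffer (typically 100 mM KPO4); 15 min RT preincubation; 1x NADPH regenerating system, 30-45 min RT in the dark; detection reagent 30 min.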
For orientation: Quantitative high-throughput screening tests each substance at several concentrations.

Assay [2] has as its target Cytochrome P450 2C9 (Homo sapiens) (UniProt P11712). Put plainly: qHTS for inhibitors of CYP2C9 against the NCATS DSHEA and TCM libraries (AID 1919973).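 Note: luminogenic pro-luciferin CYP2C9 substrate turned into luciferin with NADPH regeneration; series mostly up to about 34 µM.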 Summed up: as §1
The target in assay [3] is Cytochrome P450 2C19 (Homo sapiens) (UniProt P33261). Put plainly: qHTS for inhibitors of CYP2C19 against the NCATS DSHEA and TCM libraries (AID 1919974).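 Note: luminescence from luciferin released by CYP2C19 oxidation of a pro-luciferin substrate.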 Note: potency is the fitted concentration of half-maximal effect. Summed up:
as §1

The nature of assay [4]: KB-3-1 P-gp reporter qHTS against the NCATS DSHEA and TCM libraries (AID 1919975). The procedure, abridged:
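KB-3-1 parental line, 1536-well qHTS: cells seeded, ~4 h attachment, pintool compound addition, ~72 h at 37C, then CellTiter-Glo, 30 min RT, luminescence. Concentration-response format.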

For assay [5], the target named is Luciferin 4-monooxygenase (Photinus pyralis) (UniProt P08659). The assay can be described thus: Primary firefly luciferase (FLuc) qHTS assay for identification of artifact compounds. (AID 1845220). Note: nearly all actives have a fitted effect of over 60% in size. Summed up: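 D-luciferin and ATP (10 uM each, final) in Tris acetate buffer pH 7.6 were incubated with compounds for 15 min at room temperature. The reaction was started with 10 nM Photinus pyralis luciferase and luminescence read after 5 min. Percent inhibition was fitted to a 4-parameter Hill equation.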

For assay [6], the system named is Nanoluciferase (engineered Oplophorus gracilirostris luciferase). The assay can be described thus: Primary Nanoluciferase (NLuc) qHTS assay for identification of artifact compounds. (AID 1845222). Note: series mostly up to about 54 µM. The procedure, abridged:
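Diluted conditioned medium from NLuc-expressing S16 cells treated with compounds for 15 min at room temperature, then Nano-Glo substrate added; luminescence read after 5 min. Percent inhibition versus no-enzyme and DMSO controls fitted to 4-parameter Hill equation.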

A short description of assay [7]: Primary redox qHTS assay for identification of artifact compounds. (AID 1845223). The procedure, abridged:
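Amplex Red (25 uM) and HRP (250 mU/mL) in HBSS, with compounds for 15 min, then 250 uM DTT for 30 min, room temperature, dark. Fluorescence 525/598 nm read; normalized to DMSO and 10 uM DA3003; Hill fit.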

The target in assay [8] is Cytochrome P450 2D6 (Homo sapiens) (UniProt P10635). The assay can be described thus: qHTS for inhibitors of CYP2D6 against the NCATS DSHEA and TCM libraries (AID 1919972). The text has this:
Assay Development and Screening Technology Laboratory (ADST)
National Center for Advancing Translational Sciences (NCATS), Rockville, MD
National Institute of Health (NIH), Bethesda, Maryland
Dietary Supplements and Natural Products have minor oversight of their safety and efficacy. We assembled a collection of Dietary Supplements and Natural Products (DSNP) as well as Traditional Chinese Medicinal (TCM) Plant extracts, which were screened against an in vitro panel of assays, including a liver cytochrome p450 enzyme panel, CAR/PXR signaling pathways, and P-gp transporter assays, to assess their activity. This pipeline facilitated the interrogation of Natural Product-Drug Interaction (NaPDI) through prominent metabolizing pathways. In addition, we compared the activity profiles of the DSNP/TCM substances with those of an approved drug collection. Many of the approved drugs have well-annotated mechanisms of action (MOA) while the MOAs for most of the DSNP and TCM samples remain unknown. Based on the premise that compounds with similar activity profiles tend to share similar targets or MOA, we clustered the library activity profiles to identify overlap with the NCATS Pharmaceutical Collection to predict the MOAs of the DSNP/TCM substances. Overall, we highlight four significant bioactivity profiles (measured by p-values) as examples of this prediction. To assess broad cytotoxicity, we employed screening against a HepG2 cell line. In addition, transporter-mediated drug interactions are utilized in the characterization of DDIs using a P-glycoprotein (P-gp) assays. To profile potential P-gp activity, a differential cell viability was measured against two cell lines: a parental KB-3-1 human cervical adenocarcinoma cell line and the drug-resistant subline KB-8-5-11 that overexpresses P-gp.
To this end, we profiled both collections for potential CAR and/or PXR activity, employing a previously published 1536-well qHTS assay.
[1] […]
9; Read; Luminescence; ViewLux plate reader. […]

The target of assay [9] is Cytochrome P450 1A2 (Homo sapiens) (UniProt P05177). Put plainly: qHTS for inhibitors of CYPIA2 against the NCATS DSHEA and TCM libraries (AID 1919976).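 Note: light from luciferin formed by CYP1A2 from a pro-luciferin substrate; series mostly up to about 37 µM.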 The procedure, abridged: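 Human CYP1A2 with its pro-luciferin substrate in supplier buffer (typically 100 mM KPO4) was pre-incubated with compounds 15 min at RT. Reaction was started with 1x NADPH regeneration solution and run 30-45 min at RT in the dark, then luminescence was read after P450-Glo detection reagent (30 min RT).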

Unmarked numbers belong to inactive results. Inconclusive results are not listed. Where a call stands in place of a potency, no number is given. Active and inactive are the calls of the source. Calls come from the whole dose curve; as a rule, active = well fitted curve in the direction sought with a large enough effect; inconclusive = small, poorly fitted or top-dose-only effect, or another doubt; inactive = no such curve, though single readings can be large; an effect the other way counts as inactive or inconclusive.

Cytochrome P450 2C9 (Homo sapiens), sequence (P11712 whole entry, looked up): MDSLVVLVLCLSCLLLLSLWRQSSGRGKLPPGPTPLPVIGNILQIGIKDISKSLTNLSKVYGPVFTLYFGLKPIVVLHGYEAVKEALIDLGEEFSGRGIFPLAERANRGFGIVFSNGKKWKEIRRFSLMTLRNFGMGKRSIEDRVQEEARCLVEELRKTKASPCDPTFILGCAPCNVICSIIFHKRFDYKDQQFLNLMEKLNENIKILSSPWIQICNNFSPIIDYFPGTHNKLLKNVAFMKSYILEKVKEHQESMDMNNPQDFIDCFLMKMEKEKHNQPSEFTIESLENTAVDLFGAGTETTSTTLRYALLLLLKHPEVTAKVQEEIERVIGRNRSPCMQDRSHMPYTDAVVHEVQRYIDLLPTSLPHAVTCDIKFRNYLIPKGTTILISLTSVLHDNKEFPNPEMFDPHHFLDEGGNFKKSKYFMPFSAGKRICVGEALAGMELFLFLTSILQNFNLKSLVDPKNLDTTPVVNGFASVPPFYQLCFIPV
Cytochrome P450 3A4 (Homo sapiens), sequence (P08684 whole entry, looked up): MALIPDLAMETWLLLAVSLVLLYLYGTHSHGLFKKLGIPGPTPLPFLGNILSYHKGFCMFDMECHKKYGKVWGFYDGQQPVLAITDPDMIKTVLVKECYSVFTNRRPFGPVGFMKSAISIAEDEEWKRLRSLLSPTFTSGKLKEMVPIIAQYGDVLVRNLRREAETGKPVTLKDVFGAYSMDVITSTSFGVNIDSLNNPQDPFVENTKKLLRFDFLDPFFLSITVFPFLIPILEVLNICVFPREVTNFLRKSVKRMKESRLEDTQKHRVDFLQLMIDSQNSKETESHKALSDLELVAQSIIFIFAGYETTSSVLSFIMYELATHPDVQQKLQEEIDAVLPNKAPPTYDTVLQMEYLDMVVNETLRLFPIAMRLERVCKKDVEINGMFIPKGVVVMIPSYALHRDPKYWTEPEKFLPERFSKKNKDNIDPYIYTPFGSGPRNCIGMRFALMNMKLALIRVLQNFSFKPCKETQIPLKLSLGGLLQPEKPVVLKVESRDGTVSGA
Cytochrome P450 2D6 (Homo sapiens), sequence (P10635 whole entry, looked up): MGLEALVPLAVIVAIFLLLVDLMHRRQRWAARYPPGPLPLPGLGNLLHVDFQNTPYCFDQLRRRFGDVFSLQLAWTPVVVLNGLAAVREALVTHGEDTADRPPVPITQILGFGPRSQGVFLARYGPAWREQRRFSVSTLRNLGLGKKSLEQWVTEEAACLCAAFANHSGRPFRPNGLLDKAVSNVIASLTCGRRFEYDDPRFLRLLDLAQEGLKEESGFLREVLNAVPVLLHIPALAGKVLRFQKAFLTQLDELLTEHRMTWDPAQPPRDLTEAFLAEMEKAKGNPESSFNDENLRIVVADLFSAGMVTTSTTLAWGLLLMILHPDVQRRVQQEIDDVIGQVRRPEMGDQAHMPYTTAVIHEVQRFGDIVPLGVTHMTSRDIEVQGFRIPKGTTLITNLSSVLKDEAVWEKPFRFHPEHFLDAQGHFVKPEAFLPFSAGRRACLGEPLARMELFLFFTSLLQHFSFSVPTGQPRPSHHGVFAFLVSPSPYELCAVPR
Cytochrome P450 1A2 (Homo sapiens), sequence (P05177 whole entry, looked up): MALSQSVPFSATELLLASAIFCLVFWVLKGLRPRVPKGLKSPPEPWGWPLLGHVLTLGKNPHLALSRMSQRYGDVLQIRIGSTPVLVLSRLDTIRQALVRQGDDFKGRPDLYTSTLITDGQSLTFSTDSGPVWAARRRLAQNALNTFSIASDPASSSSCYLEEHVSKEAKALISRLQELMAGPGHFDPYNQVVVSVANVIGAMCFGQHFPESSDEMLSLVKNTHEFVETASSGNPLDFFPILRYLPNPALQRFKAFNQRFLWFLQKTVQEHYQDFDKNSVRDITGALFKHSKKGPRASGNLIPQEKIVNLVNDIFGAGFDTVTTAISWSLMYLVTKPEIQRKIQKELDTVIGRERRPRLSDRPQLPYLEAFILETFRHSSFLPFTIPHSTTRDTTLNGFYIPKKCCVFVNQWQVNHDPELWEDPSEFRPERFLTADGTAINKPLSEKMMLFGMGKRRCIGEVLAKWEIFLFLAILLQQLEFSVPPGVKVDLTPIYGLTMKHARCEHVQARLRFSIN
Cytochrome P450 2C19 (Homo sapiens), sequence (P33261 whole entry, looked up): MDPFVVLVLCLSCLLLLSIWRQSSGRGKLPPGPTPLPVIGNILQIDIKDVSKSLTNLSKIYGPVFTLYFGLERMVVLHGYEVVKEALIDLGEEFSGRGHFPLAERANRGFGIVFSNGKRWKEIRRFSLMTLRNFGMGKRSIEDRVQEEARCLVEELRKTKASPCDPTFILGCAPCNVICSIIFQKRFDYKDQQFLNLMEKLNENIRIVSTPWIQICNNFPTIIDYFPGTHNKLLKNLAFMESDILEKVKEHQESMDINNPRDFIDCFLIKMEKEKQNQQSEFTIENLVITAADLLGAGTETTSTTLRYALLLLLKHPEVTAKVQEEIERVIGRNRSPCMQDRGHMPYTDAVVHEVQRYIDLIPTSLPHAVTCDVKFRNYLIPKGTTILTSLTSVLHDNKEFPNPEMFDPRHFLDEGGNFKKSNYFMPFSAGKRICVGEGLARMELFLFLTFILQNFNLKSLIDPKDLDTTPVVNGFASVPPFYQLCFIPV

For `COC1=CC(=O)O[C@@H](/C=C/c2ccccc2)C1`, the call in assay [1], in [2] and in assay [4] was inactive. Besides, in assay [3], the Potency is 14.1 µM (active).

As for `CC(C)C1(OO)C=C2C(=O)CC3C(C)(C(=O)O)CCCC3(C)C2CC1` (stereo not given), the Potency result in assay [5] is “inactive”. The call in assay [6] and in [7] was inactive.

`O=C1C[C@@H]2OCC=C3CN4CC[C@]56c7ccccc7N1[C@H]5[C@H]2[C@H]3C[C@H]46`: the Potency entry in [5] was “inactive”. Moreover, the call in assay [6] and in assay [7] was inactive.

In the case of `CC(=O)OC12C(O)C(C)C3(O)C4C=C(C)C(=O)C4CC(CO)=CC3C1C2(C)C` (stereo not given), in assay [5], the Potency result was “inactive”. The call in assay [6] and in [7] was inactive.

`Cc1cccc(NC(=O)N[C@@H]2N=C(c3ccccc3)c3ccccc3N(C)C2=O)c1`: the Potency result in assay [5] was “inactive”. The call in assay [7] was inactive.

Consider `COC1CC(=O)C23C(=O)NC(CC(C)C)C2C(C)=C(C)C(OO)C3/C=C(\C)CCC(O)C1O` (stereo not given), for which the Potency result in [5] is “inactive”. In addition, the result in assay [6] and in assay [7] was inactive.

Regarding `Cc1c(Cl)cccc1S(=O)(=O)Nc1nc(CC(=O)N2CCN(C)CC2)cs1`, in assay [5], the Potency entry is “inactive”. For the same compound, the call in [7] was inactive.

As to `COc1ccccc1CN[C@H]1C2CCN(CC2)[C@H]1C(c1ccccc1)c1ccccc1`, the Potency entry in assay [5] is “inactive”. The outcome in [6] and in assay [7] was inactive.

For `CN1C(=O)c2ccccc2NC(=O)[C@]12O[C@@H]2c1ccccc1`, in assay [5], the Potency entry is “inactive”. The outcome in assay [6] and in [7] was inactive.

Take `CC(C)(O)[C@H]1O[C@H]2CC[C@@]3(C)[C@@](O)(CC[C@H]4Cc5c([nH]c6ccccc56)[C@@]43C)C2=CC1=O`: in [5], the Potency result is “inactive”. In addition, the compound was called inactive in assay [6] and in assay [7].

`Oc1ccc2c3c1O[C@H]1[C@H](N(CCCl)CCCl)CC[C@@]4(O)[C@@H](C2)N(CC2CC2)CC[C@]314`: in assay [5], the outcome is “inactive [at 11.6 µM]”. The activity, negative = inhibition in assay [6] was 1.59% [at 11.6 µM]. For the same compound, the redox activity (% of DA3003) in assay [7] was -0.579% [at 11.5 µM].

For `Clc1ccc(N2C[C@H]3CC[C@@H](C2)N3)nn1`, the Potency entry in assay [5] was “inactive”. For the same compound, the call in [6] and in assay [7] was inactive.

For the compound `C[C@H](NC(=O)Cc1cc(F)cc(F)c1)C(=O)N[C@@H]1N=C(c2ccccc2)c2ccccc2N(C)C1=O`, the Potency entry in [5] is “inactive”. Further, the call in assay [6] and in [7] was inactive.

For `COc1cc(C(=O)O[C@H]2[C@@H]3C=CO[C@@H](O[C@@H]4O[C@H](CO)[C@@H](O)[C@H](O)[C@H]4O)[C@@H]3[C@@]3(CO)O[C@@H]23)ccc1O`, in assay [5], the Potency entry is “inactive”. Further, the outcome in assay [6] and in assay [7] was inactive.

In the case of `C[C@]12CC[C@H]3[C@@H]([C@H](O)CC4=CC(=O)CC[C@@]43C)[C@@H]1CC[C@@H]2O`, in assay [5], the Potency entry was “inactive”. Besides, the compound was classed as inactive in assay [6] and in assay [7].

As to `CNC(C)C(O)c1ccc(O)cc1` (stereo not given), the call in assay [1], in assay [8], in assay [2], in [4] and in [9] was inactive. Moreover, the Potency result in assay [3] is “inactive”.

Take `O=C/C=C/c1ccccc1`: the compound was called inactive in assay [1], in [8], in [2], in [4] and in assay [9].

(Values after PubChem BioAssay (NCATS).)
